Experimental data: PubChem BioAssay (NCATS)
Records with an inconclusive call do not appear. Calls of active or inactive are those of the source. Unless noted, calls come from the whole dose curve; as a rule, active = well fitted curve in the direction sought with a large enough effect; inconclusive = small, poorly fitted or top-dose-only effect, or another doubt; inactive = no such curve, though single readings can be large; an effect the other way counts as inactive or inconclusive.

Experiments:
[1] = target: Lysosomal acid glucosylceramidase (Homo sapiens) (UniProt P04062); experiment: Glucocerebrosidase-p2 (AID 348; in the data active = potency below about 10 µM; note: potency is the fitted concentration of half-maximal effect); details: purified GBA, blue fluorogenic substrate, 40 min
Chain of Lysosomal acid glucosylceramidase (Homo sapiens) (P04062 whole entry, looked up): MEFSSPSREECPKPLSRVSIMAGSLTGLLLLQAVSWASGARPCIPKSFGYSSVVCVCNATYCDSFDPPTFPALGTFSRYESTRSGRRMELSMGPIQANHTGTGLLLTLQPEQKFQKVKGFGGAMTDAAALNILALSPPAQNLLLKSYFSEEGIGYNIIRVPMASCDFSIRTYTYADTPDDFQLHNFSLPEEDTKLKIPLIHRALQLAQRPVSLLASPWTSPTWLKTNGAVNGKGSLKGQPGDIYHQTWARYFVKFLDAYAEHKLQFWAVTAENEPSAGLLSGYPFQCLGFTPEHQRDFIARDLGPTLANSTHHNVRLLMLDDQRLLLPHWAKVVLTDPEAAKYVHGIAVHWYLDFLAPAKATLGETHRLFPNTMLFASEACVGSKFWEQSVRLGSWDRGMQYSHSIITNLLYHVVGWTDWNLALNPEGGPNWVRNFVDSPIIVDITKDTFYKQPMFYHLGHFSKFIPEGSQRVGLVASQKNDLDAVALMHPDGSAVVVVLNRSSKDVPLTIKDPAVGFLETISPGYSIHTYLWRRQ
How it was run: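 Compounds titrated from 0.6 nM upwards against 0.2 nM enzyme in pH 5.9 citric acid/KH2PO4, taurocholate, tween-20; blue fluorogenic substrate 80 uM, 40 min room temperature, stopped and read Ex 365/Em 440 for AC50.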

[2] = target: Cytochrome P450 1A2 (Homo sapiens) (UniProt P05177); experiment: p450-cyp1a2 (AID 410; calls by dose curve; note: potency is the fitted concentration of half-maximal effect); details: recombinant CYP1A2, luciferin-ME demethylation, luminescence; series mostly up to 57 µM
Chain of Cytochrome P450 1A2 (Homo sapiens) (P05177 whole entry, looked up): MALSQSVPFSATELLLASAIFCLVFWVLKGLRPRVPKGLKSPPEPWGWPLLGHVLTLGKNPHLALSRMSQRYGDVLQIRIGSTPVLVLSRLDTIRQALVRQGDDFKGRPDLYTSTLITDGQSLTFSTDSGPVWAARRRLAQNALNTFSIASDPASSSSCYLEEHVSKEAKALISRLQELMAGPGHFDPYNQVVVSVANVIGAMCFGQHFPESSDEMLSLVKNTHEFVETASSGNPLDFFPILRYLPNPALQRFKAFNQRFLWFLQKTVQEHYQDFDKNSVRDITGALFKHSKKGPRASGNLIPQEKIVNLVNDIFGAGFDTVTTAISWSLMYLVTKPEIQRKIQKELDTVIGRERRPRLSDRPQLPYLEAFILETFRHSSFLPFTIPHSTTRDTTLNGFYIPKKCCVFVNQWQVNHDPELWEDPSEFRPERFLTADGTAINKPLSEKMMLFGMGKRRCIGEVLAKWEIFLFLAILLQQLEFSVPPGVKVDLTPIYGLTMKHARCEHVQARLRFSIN
How it was run: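 Inhibition was calculated relative to 57 uM furafylline (full inhibition). The reaction used human CYP1A2 at 20nM with Luciferin-ME at its Km, 100uM, driven by an NADPH-regenerating system for 60 min at room temperature.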

[3] = NFAT Signaling Pathway (AID 444; active = well fitted curve in either direction with a large enough effect, not every such curve was filed as active;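 note: carbachol stimulus at about its EC50 of 1 µM final; % is set by controls: 0 for no effect and ±100 for the full control effect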); details: Jurkat NFAT-bla M1, carbachol, beta-lactamase ratio, 5 h; at 7.69 µM (top of the series) unless noted
How it was run: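 Jurkat cells with NFAT-driven β-lactamase reporter and co-expressed M1 receptor, stimulated with carbachol (final 1 uM, ~EC50), compound titration, 5 h at 37 °C. CCF4 loaded 1 h at RT; 460/530 nm ratio gave %activity and AC50.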

[4] = Stat Signaling Pathway (AID 446; active = well fitted curve in either direction with a large enough effect, not every such curve was filed as active;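 note: ME-180 cervical cancer cells given 40 pM IL-6 alongside compound; SIE-controlled beta-lactamase reporter measured as 460/530 nm FRET emission ratio; % is set by controls: 0 for no effect and ±100 for the full control effect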); details: ME-180 SIE beta-lactamase reporter, IL-6 stimulated, 5 h; at 7.69 µM (top of the series) unless noted
How it was run: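 ME-180 cells carrying a SIE-driven beta-lactamase reporter are stimulated with 40 pM IL-6 for 5 h at 37C in the presence of compound. The 460/530 nm FRET substrate ratio is read after 2.5 h at RT. Data are normalised to 300 pM IL-6 and to 125 nM JAK inhibitor controls.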

[5] = target: Glucocorticoid receptor (Homo sapiens) (UniProt P04150); experiment: GR-GFP Redistribution (AID 450;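 active = compounds whose dose series gives a full or clear partial fitted curve of increased nuclear translocation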; note: potency is the fitted concentration of half-maximal effect); details: U2OS GR-GFP nuclear translocation, laser cytometry, 2 h
Chain of Glucocorticoid receptor (Homo sapiens) (P04150 whole entry, looked up, the tested form may be a part): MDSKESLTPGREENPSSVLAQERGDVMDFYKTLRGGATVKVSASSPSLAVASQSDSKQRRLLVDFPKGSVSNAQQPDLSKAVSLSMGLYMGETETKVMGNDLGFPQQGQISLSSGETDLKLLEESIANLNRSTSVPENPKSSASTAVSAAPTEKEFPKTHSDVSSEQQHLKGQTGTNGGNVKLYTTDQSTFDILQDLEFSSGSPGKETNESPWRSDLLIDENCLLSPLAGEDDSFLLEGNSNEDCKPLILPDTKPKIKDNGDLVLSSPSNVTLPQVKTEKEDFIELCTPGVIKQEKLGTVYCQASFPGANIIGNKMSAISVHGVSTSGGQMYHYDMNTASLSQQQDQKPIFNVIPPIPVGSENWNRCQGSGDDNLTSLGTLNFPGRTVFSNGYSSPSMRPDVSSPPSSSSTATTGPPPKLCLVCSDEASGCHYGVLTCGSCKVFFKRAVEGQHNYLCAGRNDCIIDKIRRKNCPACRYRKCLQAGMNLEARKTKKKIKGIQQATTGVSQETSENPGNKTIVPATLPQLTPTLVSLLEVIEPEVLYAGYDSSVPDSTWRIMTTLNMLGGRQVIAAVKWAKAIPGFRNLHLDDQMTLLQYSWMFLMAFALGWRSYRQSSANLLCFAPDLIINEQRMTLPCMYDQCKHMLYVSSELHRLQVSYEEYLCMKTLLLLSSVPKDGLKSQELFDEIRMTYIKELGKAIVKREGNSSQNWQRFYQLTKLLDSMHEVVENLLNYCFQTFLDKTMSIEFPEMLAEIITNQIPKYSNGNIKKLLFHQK

[6] = target: Glucocorticoid receptor (Homo sapiens) (UniProt P04150); experiment: GR-EFC Redistribution (AID 451; calls by dose curve; note: potency is the fitted concentration of half-maximal effect); details: CHO-K1 GR-EFC translocation, beta-gal luminescence, 2 h
How it was run: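 CHO-K1 cells expressing nuclear EA and GR-ED fragments of b-gal; compounds titrated up to 46 uM final, 2 h at 37 C. GR nuclear translocation read as complemented b-gal luminescence after 1 h RT detection.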

[7] = target: Mitogen-activated protein kinase 10 (Mus musculus) (UniProt Q61831); experiment: JNK3 AlphaScreen Assay (AID 530; active = well fitted curve in either direction with a large enough effect, not every such curve was filed as active;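 note: kinase came from lysate of stimulated human HepG2 cells; signal reports phosphorylation of biotinylated GST-cJun 1-79 at Ser73 with 10 µM ATP; % is set by controls: 0 for no effect and ±100 for the full control effect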); details: JNK3 lysate, c-Jun phosphorylation; series mostly up to 57.1 µM
How it was run: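 qHTS format: compounds tested as titrations against IL-1beta/TNF-alpha-activated HepG2 lysate JNK3 with biotin-GST-cJun substrate and 10 uM ATP at room temperature. Loss of anti-phospho-cJun AlphaScreen signal indicates inhibition.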

[8] = target: 3',5'-cyclic-AMP phosphodiesterase 4B (Homo sapiens) (UniProt Q07343); experiment: qHTS Assay for Inhibitors of PDE-IV (AID 607; active = well fitted activation curve with a large enough effect in the main read-out, with a control signal flat, not every such curve was filed as active; note: % of control where 0% means no effect); details: HEK293 ACTOne CNG channel cells, membrane potential fluorescence; series mostly up to 22.9 µM
Chain of 3',5'-cyclic-AMP phosphodiesterase 4B (Homo sapiens) (Q07343 whole entry, looked up): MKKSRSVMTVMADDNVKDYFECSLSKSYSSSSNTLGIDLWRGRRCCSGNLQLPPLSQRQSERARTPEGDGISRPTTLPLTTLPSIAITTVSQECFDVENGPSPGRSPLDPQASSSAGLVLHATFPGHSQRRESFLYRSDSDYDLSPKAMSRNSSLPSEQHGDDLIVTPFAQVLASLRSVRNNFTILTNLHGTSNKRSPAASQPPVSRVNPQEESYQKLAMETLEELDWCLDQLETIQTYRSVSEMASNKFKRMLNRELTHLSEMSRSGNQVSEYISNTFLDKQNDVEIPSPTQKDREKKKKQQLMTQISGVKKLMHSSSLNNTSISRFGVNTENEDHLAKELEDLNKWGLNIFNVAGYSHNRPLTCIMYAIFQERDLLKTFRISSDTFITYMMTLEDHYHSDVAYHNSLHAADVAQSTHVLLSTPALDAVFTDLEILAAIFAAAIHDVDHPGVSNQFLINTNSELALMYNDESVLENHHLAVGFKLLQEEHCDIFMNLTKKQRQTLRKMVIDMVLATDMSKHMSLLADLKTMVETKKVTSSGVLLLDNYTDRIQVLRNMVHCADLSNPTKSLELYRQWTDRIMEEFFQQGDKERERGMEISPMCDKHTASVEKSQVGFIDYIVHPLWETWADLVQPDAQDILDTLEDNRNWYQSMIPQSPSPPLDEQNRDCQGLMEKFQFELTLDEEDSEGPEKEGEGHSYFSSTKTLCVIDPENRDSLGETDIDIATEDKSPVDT
How it was run: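 HEK293 ACTOne cells with CNG channel (1000/well), endogenous PDE4; membrane potential dye, compounds up to 22.9 uM final. Fluorescence Ex 535/Em 590; RO 20-1724 (100 uM final) as reference.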

[9] = target: Cytochrome P450 3A4 (Homo sapiens) (UniProt P08684); experiment: qHTS Assay for Activators of Cytochrome P450 3A4 (AID 885); details: recombinant CYP3A4, Luciferin-PPXE luminescence, 60 min; series mostly up to 57.1 µM; note: nearly all actives have a fitted effect of over 65% in size
Chain of Cytochrome P450 3A4 (Homo sapiens) (P08684 whole entry, looked up): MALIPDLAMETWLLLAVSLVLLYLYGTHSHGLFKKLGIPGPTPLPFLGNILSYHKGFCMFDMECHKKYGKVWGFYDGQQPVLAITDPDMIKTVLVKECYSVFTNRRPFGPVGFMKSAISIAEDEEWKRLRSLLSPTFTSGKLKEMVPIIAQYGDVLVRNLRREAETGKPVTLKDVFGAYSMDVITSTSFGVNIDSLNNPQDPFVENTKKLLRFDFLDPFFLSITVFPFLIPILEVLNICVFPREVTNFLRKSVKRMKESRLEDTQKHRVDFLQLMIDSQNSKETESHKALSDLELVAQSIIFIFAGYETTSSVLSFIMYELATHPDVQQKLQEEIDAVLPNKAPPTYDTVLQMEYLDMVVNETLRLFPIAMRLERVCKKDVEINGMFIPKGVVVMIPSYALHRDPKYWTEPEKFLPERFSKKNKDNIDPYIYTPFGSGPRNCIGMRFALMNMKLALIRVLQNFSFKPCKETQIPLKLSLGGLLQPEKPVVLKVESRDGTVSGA
How it was run: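 Human CYP3A4 (20 nM) with Luciferin-PPXE at 25 uM (its KM) in 200 mM KPO4; 10 min compound preincubation, then NADPH regeneration and 60 min reaction at RT. Luciferin read by luminescence; normalized to 57 uM ketoconazole full inhibition.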

[10] = target: Dual specificity protein kinase CLK4 (Homo sapiens) (UniProt Q9HAZ1); experiment: qHTS Assay for Inhibitors of CDC-like Kinase 4 (Kinase-Glo Assay) (AID 1770); details: recombinant Clk4, Kinase-Glo ATP depletion luminescence; series mostly up to 66.7 µM; note: nearly all actives have a fitted effect of over 65% in size; note: potency is the fitted concentration of half-maximal effect
Chain of Dual specificity protein kinase CLK4 (Homo sapiens) (Q9HAZ1 whole entry, looked up): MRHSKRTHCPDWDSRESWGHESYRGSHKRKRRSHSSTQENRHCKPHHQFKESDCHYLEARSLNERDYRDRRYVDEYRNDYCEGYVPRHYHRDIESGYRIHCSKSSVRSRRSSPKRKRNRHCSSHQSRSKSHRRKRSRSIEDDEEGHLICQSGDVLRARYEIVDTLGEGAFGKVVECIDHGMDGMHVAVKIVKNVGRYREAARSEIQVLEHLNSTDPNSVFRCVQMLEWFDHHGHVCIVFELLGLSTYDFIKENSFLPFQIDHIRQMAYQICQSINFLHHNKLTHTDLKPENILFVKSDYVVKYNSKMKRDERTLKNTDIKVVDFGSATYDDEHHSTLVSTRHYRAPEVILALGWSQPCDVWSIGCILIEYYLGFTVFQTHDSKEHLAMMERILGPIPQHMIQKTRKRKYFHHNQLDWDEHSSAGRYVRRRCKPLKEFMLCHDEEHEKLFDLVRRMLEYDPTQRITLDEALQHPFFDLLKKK
How it was run: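 Inhibition was judged from remaining ATP, measured by Ultra-Glo luciferase bioluminescence after Clk4 (25 nM) had acted on RS peptide at 1 uM ATP for 4.5 hours, room temperature.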

[11] = target: Dual specificity protein kinase CLK4 (Homo sapiens) (UniProt Q9HAZ1); experiment: qHTS Assay for Inhibitors of CDC-like Kinase 4 (ADP-Glo Assay) (AID 1771); details: recombinant CLK4, ADP-Glo luminescence; series mostly up to 80 µM; note: nearly all actives have a fitted effect of over 70% in size; note: potency is the fitted concentration of half-maximal effect
How it was run: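 Kinase reaction: Clk4 at 25 nM, RS repeat peptide substrate at 100 uM, ATP at 1 uM, 1 hr, room temperature. Product ADP detected as luciferase signal via ADP-Glo.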

[12] = target: Dual specificity protein kinase CLK4 (Homo sapiens) (UniProt Q9HAZ1); experiment: qHTS Assay for Inhibitors of CDC-like Kinase 4 (ADP-FP Assay) (AID 1795); details: Transcreener ADP fluorescence polarization; series mostly up to 50 µM; note: nearly all actives have a fitted effect of over 60% in size; note: potency is the fitted concentration of half-maximal effect
How it was run: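 Inhibition of ADP formation by 6.25 nM Clk4 is measured using 1 uM ATP and 100 uM RS repeat peptide over one hour. Produced ADP displaces a fluorescent tracer from antibody, lowering polarization.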

[13] = target: Ubiquitin carboxyl-terminal hydrolase 1 (Homo sapiens) (UniProt O94782); experiment: Inhibitors of USP1/UAF1: Pilot qHTS (AID 504865); details: purified USP1/UAF1, Ub-rhodamine cleavage fluorescence; series mostly up to 54.9 µM;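 note: rhodamine fluorescence freed from ubiquitin-rhodamine substrate followed over time; top concentration of the series differs between compounds; % is set by controls: 0 for no effect and ±100 for the full control effect; nearly all actives have a fitted effect of over 35% in size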
Chain of Ubiquitin carboxyl-terminal hydrolase 1 (Homo sapiens) (O94782 whole entry, looked up): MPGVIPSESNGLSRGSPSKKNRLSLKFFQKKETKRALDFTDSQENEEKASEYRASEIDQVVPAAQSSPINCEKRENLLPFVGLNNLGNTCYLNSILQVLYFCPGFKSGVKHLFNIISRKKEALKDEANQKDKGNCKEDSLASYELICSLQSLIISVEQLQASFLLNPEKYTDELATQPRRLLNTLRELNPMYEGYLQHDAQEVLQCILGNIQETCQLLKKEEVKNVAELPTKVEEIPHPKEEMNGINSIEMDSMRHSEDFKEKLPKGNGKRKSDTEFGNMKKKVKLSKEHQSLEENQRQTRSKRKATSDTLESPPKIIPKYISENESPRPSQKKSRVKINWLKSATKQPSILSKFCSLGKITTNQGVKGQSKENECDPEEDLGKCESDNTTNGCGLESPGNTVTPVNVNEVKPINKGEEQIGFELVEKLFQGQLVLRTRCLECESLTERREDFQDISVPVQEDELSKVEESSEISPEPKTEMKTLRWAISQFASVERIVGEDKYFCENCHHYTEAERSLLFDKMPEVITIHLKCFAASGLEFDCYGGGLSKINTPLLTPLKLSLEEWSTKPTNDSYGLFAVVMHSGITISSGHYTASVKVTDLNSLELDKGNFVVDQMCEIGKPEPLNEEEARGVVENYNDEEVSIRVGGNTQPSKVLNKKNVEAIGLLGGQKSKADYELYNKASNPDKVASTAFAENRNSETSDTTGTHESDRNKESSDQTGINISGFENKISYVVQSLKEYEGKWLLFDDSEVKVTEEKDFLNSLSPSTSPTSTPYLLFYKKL
How it was run: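 Kinetic fluorescence assay: 1nM USP1/UAF1, 15 min compound preincubation, then 150nM Ub-Rho; 480/540 nm.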

[14] = Primary qHTS for small molecule stabilizers of the endoplasmic reticulum resident proteome: Secreted ER Calcium Modulated Protein (SERCaMP) assay (AID 1508630); details: SH-SY5Y GLuc-SERCaMP (Gaussia luciferase released on ER calcium loss) secretion, thapsigargin, luminescence; series mostly up to 38.4 µM; note: % is set by controls: 0 for no effect and ±100 for the full control effect
How it was run: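 GLuc-SERCaMP-expressing SH-SY5Y cells, pretreated 16 h with compound, are challenged with thapsigargin to empty ER calcium stores; after 4 h, coelenterazine is added directly to the medium and luminescence is imaged.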

[15] = target: Cytochrome P450 2C19 (Homo sapiens) (UniProt P33261); experiment: qHTS Assay for Inhibitors and Substrates of Cytochrome P450 2C19 (AID 899); details: recombinant CYP2C19, luciferin-H EGE luminescence; series mostly up to 57.1 µM; note: potency is the fitted concentration of half-maximal effect; nearly all actives have a fitted effect of over 60% in size
Chain of Cytochrome P450 2C19 (Homo sapiens) (P33261 whole entry, looked up): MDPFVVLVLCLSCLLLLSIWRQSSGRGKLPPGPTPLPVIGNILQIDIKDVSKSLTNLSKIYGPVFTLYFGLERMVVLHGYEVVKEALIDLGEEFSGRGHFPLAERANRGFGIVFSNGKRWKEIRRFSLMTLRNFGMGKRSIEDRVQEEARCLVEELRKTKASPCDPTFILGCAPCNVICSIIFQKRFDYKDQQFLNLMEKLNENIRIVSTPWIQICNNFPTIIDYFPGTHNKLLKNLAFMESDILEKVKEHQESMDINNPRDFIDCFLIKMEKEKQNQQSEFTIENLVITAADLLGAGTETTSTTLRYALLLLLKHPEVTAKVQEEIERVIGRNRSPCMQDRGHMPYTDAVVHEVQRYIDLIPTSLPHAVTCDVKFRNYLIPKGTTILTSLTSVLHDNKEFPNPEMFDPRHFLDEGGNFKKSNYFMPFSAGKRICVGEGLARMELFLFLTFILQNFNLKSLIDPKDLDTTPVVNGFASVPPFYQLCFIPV
How it was run: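 Signal comes from luciferase acting on luciferin released by CYP2C19-mediated hydroxylation of Luciferin-H EGE, 10uM (KM). Assay mix: 5nM enzyme, 50mM KPO4; 60 min at 37C with NADPH regeneration. Data normalized against 57uM ketoconazole.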

[16] = target: Cytochrome P450 3A4 (Homo sapiens) (UniProt P08684); experiment: qHTS Assay for Inhibitors and Substrates of Cytochrome P450 3A4 (AID 884); details: recombinant CYP3A4, Luciferin-PPXE luminescence; series mostly up to 57.1 µM; note: potency is the fitted concentration of half-maximal effect; nearly all actives have a fitted effect of over 50% in size
How it was run: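 20 nM human CYP3A4 with 25 uM Luciferin-PPXE (at KM) in 200 mM KPO4, preincubated 10 min with compound; NADPH regeneration started a 60 min RT reaction. Luciferin detected by luminescence, normalized to 57 uM ketoconazole as full inhibition.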

[17] = target: Cytochrome P450 2D6 (Homo sapiens) (UniProt P10635); experiment: qHTS Assay for Inhibitors and Substrates of Cytochrome P450 2D6 (AID 891); details: recombinant CYP2D6, luciferin-ME EGE luminescence; series mostly up to 57.1 µM; note: potency is the fitted concentration of half-maximal effect; nearly all actives have a fitted effect of over 60% in size
How it was run: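 Human CYP2D6 (5 nM) with 30 uM Luciferin-ME EGE (at Km) in 100 mM KPO4, compound preincubated 10 min, then NADPH regeneration system for 60 min at room temperature. Luciferin read by luminescence; normalized to 1.43 uM quinidine.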

[18] = qHTS Assay for Identification of Small Molecule Agonists for Hypoxia Response Element Signaling Pathway (AID 914; active = well fitted activation curve with a large enough effect in the signal ratio, with a control signal flat, not every such curve was filed as active; the % refers to the signal ratio; note: potency is the fitted concentration of half-maximal effect); details: ME-180 HRE-bla reporter, beta-lactamase ratio, CoCl2, 17 h; activation: hits give high values
How it was run: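 ME-180 cells carrying an HRE-driven beta-lactamase reporter were treated with compounds in a titration series plus an EC50 level of CoCl2 for 17 h at 37 degrees Celsius; CCF4 readout as the 460nm/530nm ratio gave AC50 values.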

[19] = target: Cytochrome P450 2C9 (Homo sapiens) (UniProt P11712); experiment: qHTS Assay for Inhibitors and Substrates of Cytochrome P450 2C9 (AID 883); details: recombinant CYP2C9, luciferin-H luminescence, 60 min; series mostly up to 57.1 µM; note: potency is the fitted concentration of half-maximal effect; nearly all actives have a fitted effect of over 60% in size
How it was run: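 Signal: luciferase luminescence reporting luciferin produced by CYP2C9. Conditions: 10nM enzyme, Luciferin-H 100uM at KM, 25mM KPO4, 37C, 60 min NADPH-driven reaction. Reference: 57uM sulphaphenazole as 100% inhibition.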

N#CCCn1c(=O)c(-c2cccs2)nc2cnc(Nc3ccccc3)nc21
active: Potency [2] 5.01 µM
inactive: Potency [1] > 11.4 µM | activity change, negative = inhibition [3] -22.7% | activity, negative = inhibition [4] -25% | Potency [5] > 9.22 µM | Potency [6] > 46 µM | Potency [7] | Potency [8] | Potency [9] | Potency [10] | Potency [11] | Potency [12] | Potency [13] | outcome [14]

c1ccc(Nc2ncnc3ccc(-c4ccoc4)cc23)cc1
inactive: Potency [1] > 11.4 µM | activity change, negative = inhibition [3] 14.5% | activity, negative = inhibition [4] -4.75% | Potency [5] > 46 µM | Potency [6] > 46 µM | Potency [7] | Potency [8] | Potency [9] | Potency [13] | outcome [14]
active: Potency [2] 1.58 µM | Potency [15] 2 µM | Potency [10] 0.708 µM | Potency [11] 0.631 µM | Potency [12] 0.447 µM

c1cn(-c2ccnc(-c3ccc4c(c3)OCO4)n2)cn1
active: Potency [2] 0.0251 µM | Potency [16] 0.631 µM | Potency [17] 3.16 µM | Potency [10] 2.51 µM | Potency [11] 2.24 µM | Potency [12] 3.98 µM
inactive: Potency [1] > 11.4 µM | activity change, negative = inhibition [3] 17.8% | activity, negative = inhibition [4] 5.91% | Potency [5] > 46 µM | Potency [7] | Potency [8] | Potency [9] | Potency [13] | outcome [14]

COc1ccc(-n2c(=O)c(-c3cc(F)cc(F)c3)nc3cnc(N4CCOCC4)nc32)cc1
inactive: Potency [1] > 11.4 µM | Potency [5] > 9.22 µM | Potency [6] > 46 µM | Potency [7] | Potency [8] | Potency [9] | Potency [10] | Potency [11] | Potency [12] | Potency [13] | outcome [14]
active: Potency [2] 15.8 µM | Potency [18] 1.58 µM

COc1cccc(Cn2c(=O)c(-c3cccs3)nc3cnc(OC)nc32)c1
inactive: Potency [1] > 11.4 µM | activity change, negative = inhibition [3] 25.8% | Potency [5] > 9.22 µM | Potency [6] > 46 µM | Potency [9] | Potency [10] | Potency [11] | Potency [12] | Potency [13] | outcome [14]
active: Potency [2] 3.16 µM | Potency [19] 3.16 µM | Potency [16] 3.98 µM

COc1ccccc1CNc1ncnc2ccc(-c3ccc4c(c3)OCO4)cc12
inactive: Potency [1] > 11.4 µM | activity change, negative = inhibition [3] -26.5% | activity, negative = inhibition [4] -7.21% | Potency [5] > 46 µM | Potency [6] > 46 µM | Potency [7] | Potency [9] | Potency [13] | outcome [14]
active: Potency [2] 0.794 µM | Potency [16] 1.26 µM | Potency [17] 0.794 µM | Potency [15] 3.16 µM | Potency [10] 0.0794 µM | Potency [11] 0.158 µM | Potency [12] 0.0251 µM
